Measured values taken from ChEMBL document CHEMBL4888484, “Replenishing the malaria drug discovery pipeline: Screening and hit evaluation of the MMV Hit Generation Library 1 (HGL1) against asexual blood stage Plasmodium falciparum ,using a nano luciferase reporter read-out” (2022).
Screen size: about 4,800 compounds; about 420 (8.8%) showed an effect of 50% or more. This is one part of a sample in which strong results are shown more often than they occur.

What follows are compounds tested on Plasmodium falciparum (assay: Confirmatory screen in NF54 nanoGlo assay, in single point, at 2uM, 72h). Settings: timepoint 72 hour.
Type: functional, Erythrocyte
For `c1ccc(N2CCN(C3CCN(Cc4ccncc4)CC3)CC2)cc1`, the “% Inhibition” value was -6%. `Fc1ccc(COc2cccc(CNCCN3CCOCC3)c2)cc1` was tested, and the “% Inhibition” value was -8%. In the case of `COc1ccc(CNC(=O)c2cc(C(=O)c3ccc(F)cc3)c[nH]2)cc1`, the “% Inhibition” value is reported as -11%. In the case of `CC(C)(C)CCN1CCN(S(=O)(=O)C[C@H]2CCCS(=O)(=O)C2)CC1`, the “% Inhibition” value is reported as -3%. In the case of `CC[C@@]1(C)CCCN(C(=O)Cc2c(C)noc2Cl)C1`, the “% Inhibition” value is reported as 84%. `Cc1cccc(NC(=O)c2c(C)sc3ncnc(N4CCCCC4)c23)c1C` was tested, and the “% Inhibition” value was 10%. With `COc1cc(C(=O)NCCN2CCOCC2)cc2occc12` the “% Inhibition” value was -4%. With `Cc1ccc(OCc2cccc(-c3nc4c5cn[nH]c5ncn4n3)c2)c(C)c1` the “% Inhibition” value was -7%. `CC[n+]1c(/C=C/N(C)c2ccccc2)oc2ccccc21` was tested, and the “% Inhibition” value was 80%. `Cc1cc(C)cc(-c2cc3nc(C)cc(N4CCC(C(=O)NCc5cccc(F)c5)CC4)n3n2)c1` was tested, and the “% Inhibition” value was 79%. For `Cn1c(-c2ccc(Cl)c(Cl)c2)c[n+](CC(=O)c2ccc(-c3ccccc3)cc2)c1N`, the “% Inhibition” value was 6%. `O=C(NCc1cccc(Br)c1)c1ccc(Cl)c(-n2cnc3cccnc32)c1` was tested, and the “% Inhibition” value was -1%. With `CCc1nnc2ccc(S(=O)(=O)Nc3ccc(F)c(F)c3)cn12` the “% Inhibition” value was -6%. With `COc1cccc(-c2cc(O)cc(CC[C@H]3CCCCN3)c2)n1` the “% Inhibition” value was 73%. In the case of `Cc1cc(-c2ccccc2)cc(-c2ccccc2)c1-c1cc(-c2ccccc2)cc(-c2ccccc2)n1`, the “% Inhibition” value is reported as -10%. For `O=S(=O)(Nc1cccc(-c2nnc3n2CCC3)c1)c1ccc2c(c1)OCCCO2`, the “% Inhibition” value was -12%. For `CN(CC(=O)N(C)C1CCC(c2ccccc2)CC1)c1cnccn1` (stereo not drawn), the “% Inhibition” value was -8%. With `CCn1c(C)cc(C(=O)O[C@@H](C)C(=O)Nc2ncccn2)c1C` the “% Inhibition” value was -4%. `Cc1ccc(NC(=O)c2cn(CC3(O)CCN(Cc4ccccc4)CC3)nn2)c(C)c1` was tested, and the “% Inhibition” value was 1%. `Cc1cc(C)n(C(=O)CNC(=O)c2ccccn2)n1` was tested, and the “% Inhibition” value was 2%. With `COc1ccc(CCNC(=O)CCCC(=O)Nc2cccnc2)cc1OC` the “% Inhibition” value was 3%. In the case of `Cc1ccc(S(=O)(=O)Cc2nc(-c3ccc(C(=O)NCc4ccccc4C)cc3)oc2C)cc1`, the “% Inhibition” value is reported as -13%. In the case of `O=C(CN1CCN(Cc2ccccc2F)C1=O)NC1CCCCCCC1`, the “% Inhibition” value is reported as -11%. For `O=S(=O)(Nc1ccc(F)cc1OCC1CC1)c1cn[nH]c1`, the “% Inhibition” value was -12%. For `CCc1ccc(NC(=O)[C@H]2CCCN(c3nc4cccnc4n(Cc4ccccc4)c3=O)C2)cc1`, the “% Inhibition” value was -6%. In the case of `N#Cc1c(NC(=O)CN2CCC[C@@H]2CO)sc2c1CCCCC2`, the “% Inhibition” value is reported as 1%. With `Cc1cn([C@H]2C[C@@H](OC(=O)c3ccccc3)[C@@H](CO)O2)c(=O)[nH]c1=O` the “% Inhibition” value was -6%. With `O=C(CCn1nc(-c2cccc(Cl)c2)ccc1=O)NCc1ccc(F)cc1F` the “% Inhibition” value was -2%. With `Cc1ccc(C(=O)Nc2ccc(N3CCN(CCC#N)CC3)cc2C(=O)O)cc1` the “% Inhibition” value was -12%. With `Cc1ccc(NC(=O)c2cc[nH]n2)c(C)c1` the “% Inhibition” value was -18%. In the case of `Cc1nc2cc(NC(=O)[C@@]3(C)CCCN(C(=O)c4ccccc4)C3)ccc2o1`, the “% Inhibition” value is reported as 57%. In the case of `O=C(CCn1nc(-c2ccc(Br)cc2)ccc1=O)NCc1ccc2c(c1)OCO2`, the “% Inhibition” value is reported as -4%. For `COc1ccc(-c2cc(C(F)(F)F)nc(-n3nc(-c4cccc(OC)c4)c(Cl)c3-c3cccc(OC)c3)n2)cc1`, the “% Inhibition” value was 84%. In the case of `c1ccc2cc(-c3ccc4ccccc4n3)ccc2c1`, the “% Inhibition” value is reported as -1%. In the case of `Cc1ccc(N2CCN(S(=O)(=O)c3ccccc3)[C@@H](C)C2=O)cc1F`, the “% Inhibition” value is reported as -5%. For `CCCCCNC(=O)NCc1ncoc1C`, the “% Inhibition” value was -1%. With `CCc1c(NC(=O)[C@@H](C)C2CC2)nnn1CCc1ccc(OC)cc1` the “% Inhibition” value was -1%. For `CN1CCC(NCC[C@@H](Cc2ccccc2Cl)c2ccc(Cl)cc2)CC1`, the “% Inhibition” value was 82%. For `Cc1cc(C)cc(Nc2nc(C)cc(=O)n2CC(=O)N2CCN(c3ccc(F)cc3)CC2)c1`, the “% Inhibition” value was -1%. For `O=C(c1cccs1)N1CCN(C2CCCCCC2)CC1`, the “% Inhibition” value was 1%. In the case of `N#Cc1ccc(N2CCN3C(=O)NCC3C2)nc1N1CCN2C(=O)NCC2C1` (stereo not drawn), the “% Inhibition” value is reported as -12%. In the case of `O=C(Cn1nnc2ccccc21)N(Cc1ccccc1)C1(C(=O)Nc2ccc3c(c2)OCO3)CCCCC1`, the “% Inhibition” value is reported as 23%. With `NC(=NCc1cccc2cccnc12)N1CCN(c2nccs2)CC1` the “% Inhibition” value was 57%. In the case of `Cc1cc(-c2ccccc2)nc2sc(-c3ccccc3)c([O-])[n+]12`, the “% Inhibition” value is reported as -2%. For `CN(C)Cc1cn(C[C@H]2C[C@@H](NC(=O)Nc3ccc4c(c3)OCCO4)[C@H](O)[C@@H]2O)nn1`, the “% Inhibition” value was 0%. With `Cc1ccc(S(=O)(=O)c2c(NS(=O)(=O)c3ccccc3)n(CCc3ccccc3)c3nc4ccccc4nc23)cc1` the “% Inhibition” value was 100%. In the case of `Oc1cccc(CN2CCC3(CC2)C[C@H](c2ccccc2)CN(C2CC2)C3)c1`, the “% Inhibition” value is reported as 31%. For `Clc1ccc(NC2(c3noc([C@@H]4CCCCO4)n3)CCC2)cc1`, the “% Inhibition” value was 5%. For `Cc1ccc([C@@H]2c3cccn3CCCN2Cc2cccs2)cc1C`, the “% Inhibition” value was 10%. For `COc1ccc(N(Cc2ccc(F)cc2)S(=O)(=O)c2ccc3nncn3c2)cc1`, the “% Inhibition” value was -13%. `CCNc1nc(C)cc(Nc2ccc(NS(=O)(=O)c3c(C)noc3C)cc2)n1` was tested, and the “% Inhibition” value was 92%. In the case of `CC(C)NC(=O)c1ccc(CN2C(=O)COc3ccc(C(=O)COc4ccc(F)c(F)c4)cc32)o1`, the “% Inhibition” value is reported as 4%. `CCOC[C@@H](O)CN(Cc1c(-c2ccccc2)noc1N1CCC(C)CC1)CC1CC1` was tested, and the “% Inhibition” value was -7%. For `COc1ccc(CCc2nc(NC(=O)c3nc(C)sc3C)n[nH]2)cc1OC`, the “% Inhibition” value was 65%. For `FC(F)Oc1ccc(-c2c[n+](-c3cccc(C(F)(F)F)c3)c3n2CCCCC3)cc1`, the “% Inhibition” value was 44%. `O=C(NC(Cn1ccccc1=O)c1ccccc1)C1CCOC1` (stereo not drawn) was tested, and the “% Inhibition” value was 2%. `CC[C@H]1Cn2c(C(=O)N3CCN(C(=O)c4ccco4)CC3)cc3c(Cl)ccc(c32)O1` was tested, and the “% Inhibition” value was -17%. In the case of `CCOc1ccc(C2c3[nH]c4ccccc4c3C[C@H]3C(=O)N(C4CCN(Cc5ccccc5)CC4)CC(=O)N23)cc1OC` (stereo partly drawn), the “% Inhibition” value is reported as 80%.
